Compound activity from PubChem BioAssay.
AmpC inh detg: blocks E. coli AmpC beta-lactamase in detergent assay; P00811; Potency, µM (highest dose often 114 µM), without a hit: top-dose activity change, negative = inhibition, hits mostly inhibitors; 0.041% of 370,000 active; AID 485294; AmpC hydrolysis of nitrocefin, absorbance 480 nm, 0.01% Triton;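 further: 0% = no-compound wells and -100% = no-enzyme wells; nearly all actives have a fitted effect of over 25% in size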
Target sequence (P00811 whole entry, looked up): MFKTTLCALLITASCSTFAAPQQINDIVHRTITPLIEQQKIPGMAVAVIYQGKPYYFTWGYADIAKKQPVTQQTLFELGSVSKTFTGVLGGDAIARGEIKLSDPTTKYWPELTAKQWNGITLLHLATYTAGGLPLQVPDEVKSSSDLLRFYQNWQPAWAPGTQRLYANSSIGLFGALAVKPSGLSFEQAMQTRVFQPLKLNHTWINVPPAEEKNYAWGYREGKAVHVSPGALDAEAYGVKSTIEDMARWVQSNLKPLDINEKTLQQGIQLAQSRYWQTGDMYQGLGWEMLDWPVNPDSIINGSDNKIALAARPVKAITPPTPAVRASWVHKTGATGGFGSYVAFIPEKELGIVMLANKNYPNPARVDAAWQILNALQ
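AmpC (5.3 nM in the dispensed reagent) in 20 mM phosphate pH 7.0 with 0.01% (detergent screen) or 0.0001% Triton X-100 was preincubated with compounds for 15 min at room temperature. Nitrocefin was then added from an 800 uM solution, and hydrolysis was followed at 480 nm.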
AmpC no deterg: AmpC beta-lactamase inhibition without detergent; AmpC nitrocefin hydrolysis, absorbance 480 nm, 0.0001% Triton; Potency, µM (top dose mostly 57.1 µM), for inactives: at the highest dose activity change, negative = inhibition, actives largely listed as inhibitors; 0.52% of 330,000 active;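 further: plate controls were no compound for no effect and no enzyme for full effect; nearly all actives have a fitted effect of over 20% in size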
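20 mM phosphate pH 7.0 + 0.01% (detergent screen) or 0.0001% Triton X-100; 5.3 nM AmpC reagent; cpd preinc 15 min RT; nitrocefin (800 uM stock) to start; A480 q20 s × 4 min; Activity was normalised to no-enzyme and no-compound control wells.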
SARS PLpro yeast: blocks SARS-CoV papain-like protease in a yeast assay | S. cerevisiae expressing SARS-CoV PLpro, growth rescue | Potency, µM (series often up to 32.9 µM), without a hit: top-dose activity, positive = growth rescue, hits mostly activators | 0.19% of 330,000 active; calls by dose curve; further: 0% is about no effect; nearly all actives have a fitted effect of over 55% in size
RE007 growth inh: less growth of the S. pombe RE007 Vpr strain; Potency, µM (titrated, usually from 92.2 µM), inactives show at the highest dose activity change, negative = less growth, actives largely listed as inhibitors; S. pombe RE007 Vpr strain, BacTiter-Glo ATP luminescence, 24 h; 0.21% of 360,000 active; active means well fitted falling curve with a large enough effect; inconclusive means small, poorly fitted or top-dose-only effect; inactive means no such curve, though single readings can be large or run the other way; further: on the % scale 0 is the no-effect control and ±100 the full control effect; nearly all actives have a fitted effect of over 50% in size
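Fission yeast strain RE007, carrying one chromosomally integrated HIV-1 vpr copy, was seeded at OD 0.01 in PMG+AL medium with 23 nL pinned compound. After 24 h at 30 °C and 99% humidity, viability was read by BacTiter-Glo luminescence.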
Sm TGR inh: inhibitors of Schistosoma mansoni thioredoxin glutathione reductase | purified TGR, DTNB reduction, TNB absorbance 405 nm | AID 485364 | 3% of 360,000 active | Q962Y6 | Potency, µM (highest dose often 114 µM), inactives show at the highest dose activity change, negative = inhibition, most hits filed as inhibitors; further: on the % scale 0 is the no-effect control and ±100 the full control effect; nearly all actives have a fitted effect of over 60% in size
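Kinetic colorimetric format: TGR-catalysed, NADPH-driven DTNB reduction monitored via TNB absorbance. Enzyme dispensed at 20 nM; compound exposure 15 min at room temperature before reaction start.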
TbPYK inhibitor: blocks Trypanosoma brucei pyruvate kinase | 0.12% of 410,000 active | TbPYK enzyme, Kinase-Glo Plus ATP luminescence, 45 min | Potency, µM (series often up to 76.8 µM), without a hit: at the top dose activity, negative = inhibition, actives largely listed as inhibitors | AID 624173 | Q57TT1; further: on the % scale 0 is the no-effect control and ±100 the full control effect; nearly all actives have a fitted effect of over 50% in size
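TbPYK + substrate in 50 mM TEA pH 7.2, 100 mM KCl, 10 mM MgCl2, 0.05% BSA, 0.01% Tween-20; cpd pinned; ADP 130 uM final; 45 min RT; Kinase-Glo Plus 10 min; luminescence endpoint.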
Active calls of the source: *; ? = inconclusive; nt = not tested or not shown; ! = not active in a repeat; [ ] = remark or other dose. Most compounds without a hit are left out; they make up all but 3.3% or so of the library. Unless noted, the call rests on the fitted dose curve; in most records, active means well fitted curve in the direction sought with a large enough effect; inconclusive means small, poorly fitted or top-dose-only effect, or another doubt; inactive means no such curve, though single readings can be large; an effect the other way counts as inactive or inconclusive. Potency means the concentration at half of the fitted maximal effect.

SMILES	AmpC inh detg	AmpC no deterg	SARS PLpro yeast	RE007 growth inh	Sm TGR inh	TbPYK inhibitor
COc1ccc(/C=N/n2c(SC)nnc(C(C)(C)C)c2=O)cc1OC	-13%	144%	6%	-16%	9%	-4%
O=C(c1cc2ccccc2oc1=O)N1CCN(c2ccc(Cl)cc2)CC1	21%	nt	nt	nt	1%	-4%
Cc1ccc(SC[C@H](c2ccccc2)N2CCN(CC(C)C)CCC2=O)cc1	7%	-9%	1%	-20%	32µM*	3%
O=C1CC(Nc2ccc(N3CCOCC3)cc2)C(=O)N1Cc1ccccc1 (stereo not given)	?	-26%	-16%	?	20µM*	-11%
O=C(O)c1cccc(N2C(=O)C=CC2=O)c1	nt	nt	nt	0%	nt	?
O=C(O)c1cc(-c2ccco2)nc2ccc(Br)cc12	2%	-31%	-3%	-30%	0.71µM*	18µM*!
O=c1ccc2ccc(Oc3ccc([N+](=O)[O-])cc3[N+](=O)[O-])cc2o1	2%	-23%	-6%	nt	40µM*	nt
COCCNc1nc2cc(-c3ccc(F)cc3)sc2c(=O)n1C	nt	nt	nt	1%	nt	-8%
O=S(=O)(Nc1ccc(Cl)cc1)c1cccc(S(=O)(=O)c2ccc(Cl)c(Cl)c2)c1	7%	nt	nt	nt	9%	2%
COc1ccc([C@]23Cc4ccccc4C(O2)C2=C(CCCC2=O)O3)cc1	-6%[22.9 µM]	-19%[11.4 µM]	-8%[6.58 µM]	nt	0%[22.9 µM]	nt
COc1ccc(CCNC(=O)C(=O)NCC(c2cccs2)S(=O)(=O)c2cccs2)cc1 (stereo not given)	2%	nt	nt	nt	28µM*	2%
COc1ccccc1N=Cc1c(C)[nH]n(-c2ccc(C)cc2C)c1=O	-2%	175%	-1%	11%	40µM*	-6%
CCCNC(=O)CS(=O)(=O)Cc1nc(-c2cccc(OC)c2)oc1C	?	-1%	7%	-10%	22µM*	-1%
O=c1c2cnn(-c3ccc(F)cc3)c2ncn1Cc1cccc(Cl)c1	18%	nt	nt	nt	2%	-8%
Cc1cccc(OCCn2cccc2/C=C2/C(=O)NC(=O)N(Cc3ccco3)C2=O)c1	-7%	-47%	0%	-9%	4µM*	-2%
C=CCOc1ccc(CC2C(=O)N(C)C(=O)N(C)C2=O)cc1	-2%	10%	6%	-1%	25µM*	-6%
COc1cc(-c2noc(C)c2C#CCO)cc(OC)c1OC	?	1%	-7%	7%	32µM*	-3%
CCc1ccc(OC(=O)/C=C/c2ccco2)cc1	-15%	-28%	-1%	5%	28µM*	-2%
O=c1[nH]c2ccc(NC(=S)Nc3ccccc3Cl)cc2[nH]1	-4%	-26%	17%	-2%	50µM*	-1%
O=C(O)C1Nc2ccc(Br)cc2C2C=CCC12 (stereo not given)	?	-44%	-3%	5%	0.89µM*	-8%
Fc1ccccc1CNCCc1ccc2c(c1)OCO2	-10%	-22%	-8%	-4%	10µM*	10%
COc1ccccc1OCc1n[nH]c(=S)n1Cc1ccccc1	5%	-19%	-4%	14%	-3%	4µM*
CCOC(=O)N1CCC(Nc2c(NCCCN(CC)CC)c(=O)c2=O)CC1	-10%	-18%	-3%	-3%	0%	-5%
O=C(Nc1ccccc1)C(Cl)C(=O)c1ccccc1 (stereo not given)	?	-43%	-25%	7.1µM*	-26%	-30%
O=C(COC(=O)c1cc([N+](=O)[O-])ccc1NCCO)Nc1ccc2c(c1)OCO2	0%	-17%	0%	9%	nt	1%
SMILES	AmpC inh detg	AmpC no deterg	SARS PLpro yeast	RE007 growth inh	Sm TGR inh	TbPYK inhibitor
COc1cc(C(C[N+](=O)[O-])c2c(N)n(C)c(=O)n(C)c2=O)ccc1O (stereo not given)	7%	-18%	-19%	?	-31%	-1%
COc1ccc(CCN2C(=O)C=CC2=O)cc1OC	nt	nt	nt	5.6µM*	nt	?
Nc1ccc(Br)c2cccnc12	8%	-19%	0%	12%	50µM*	-4%
CCOC(=O)NC1(Nc2cccc(Cl)c2)Oc2ccccc2O1	-5%	-27%	2%	-17%	50µM*	-10%
COc1ccccc1CC(=O)Nc1ccc2nc(Nc3cccc(C(F)(F)F)c3)cc(C)c2c1	18%	nt	nt	nt	3%	-5%
CCOc1cccc(C(=O)NC(=S)Nc2ccccc2)c1	2%	-29%	-4%	-25%	40µM*	-14%
Cc1cc(C)nc(NS(=O)(=O)c2ccc(NC(=S)NC(=O)c3ccco3)cc2)n1	3%	-28%	-1%	-12%	14µM*	1%
CCn1c(CNC(=O)C23CC4CC(CC(C4)C2)C3)nnc1SCC(=O)Nc1ccc(C)cc1	-10%	nt	nt	nt	9%	0%
CCN1C(C(=O)c2ccccc2)=C(OC(=O)COc2ccccc2)c2ccccc2S1(=O)=O	4%	nt	nt	nt	16µM*	0%
CC(=O)c1ccc(NC(=O)CN2CCC(NC(=O)c3ccccc3C)CC2)cc1	nt	nt	nt	-7%	nt	-2%
Cc1ccc(CNC(=O)C2CCN(S(=O)(=O)c3cccs3)CC2)cc1	-6%	-9%	2%	-14%	-4%	-5%
c1ccc(-c2ccc(C(c3ccccc3)n3ccnc3)cc2)cc1 (stereo not given)	6%	-7%	-67%	-7%	7%	8%
O=C(c1ccco1)[C@@H]1[C@@H]2C(=O)N(c3ccccc3)C(=O)[C@@H]2C2c3ccccc3C=CN21 (stereo not given in full)	-13%	-16%	0%	-15%	56µM*	-4%
N#CC1=C(N)Oc2cc(O)ccc2C1c1cccs1 (stereo not given)	-1%	-15%	7%	8%	-31%	-2%
COc1ccc(OC)c(Nc2sc(C(=O)c3ccccc3)c(N)c2S(=O)(=O)c2ccccc2)c1	5%	nt	nt	nt	1%	-8%
O=C(/C=C/c1ccco1)NCCCN1CCN(CCCNC(=O)/C=C/c2ccco2)CC1	-3%	-3%	-8%	3%	0%	-1%
